LMNA splice mod – changes lamin A minigene splicing in HeLa cells; HeLa LMNA splicing GFP/RFP minigene ratio, 48 h; Potency, µM (highest dose often 46.1 µM), for the others: at the highest dose ratio change, negative = inhibition, actives largely listed as inhibitors; 200,000 compounds, 0.01% hits; AID 1487; active means well fitted inhibition curve with a large enough effect in the signal ratio, with a control signal flat, not every such curve was filed as active; inconclusive means small, poorly fitted or top-dose-only effect, or effect the other way, or a change in a side signal; the % refers to the signal ratio; further: on the % scale 0 is the no-effect control and ±100 the full control effect
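Read-out is the ratio of GFP to DsRed2 object intensity, acquired by 488 nm laser-scanning cytometry on HeLa lamin A-EGFP minigene reporter cells. Compound incubation 48 hrs at 37 °C in Opti-MEM with 2% FBS; DMSO 0.5% final.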
HPGD inh – inhibitors of human 15-hydroxyprostaglandin dehydrogenase (HPGD). P15428. purified HPGD, NADH fluorescence kinetic, PGE2 substrate. Potency, µM, for the others: at the highest dose activity change, negative = inhibition, usual class: inhibitors. 150,000 compounds, 4.3% hits; further: on the % scale 0 is the no-effect control and ±100 the full control effect
Target sequence (P15428 whole entry, looked up): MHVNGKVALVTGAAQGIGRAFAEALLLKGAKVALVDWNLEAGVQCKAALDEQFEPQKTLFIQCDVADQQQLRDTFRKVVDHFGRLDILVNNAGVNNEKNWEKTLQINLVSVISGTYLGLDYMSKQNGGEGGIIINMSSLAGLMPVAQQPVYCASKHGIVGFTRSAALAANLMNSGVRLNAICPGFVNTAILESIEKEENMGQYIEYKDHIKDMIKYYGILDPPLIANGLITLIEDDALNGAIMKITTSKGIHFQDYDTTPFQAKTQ
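NADH formation kinetics: reaction with 30 uM PGE2 and 1 mM NAD+ (final), 20 nM enzyme, Tris-HCl pH 8 with Tween 20, after 15 min compound preincubation at room temperature. Fluorescence change, last versus first of five reads.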
ALDH1A1 block – ALDH1A1 (human) enzyme inhibition | 220,000 compounds, 7.3% hits | Purified ALDH1A1, NADH fluorescence, propionaldehyde substrate | P00352 | Potency, µM (titrated, usually from 75.3 µM), for inactives: at the highest dose activity, negative = inhibition, hits mostly inhibitors;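 further: plate controls were no enzyme wells and a reference inhibitor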
Target sequence (P00352 whole entry, looked up): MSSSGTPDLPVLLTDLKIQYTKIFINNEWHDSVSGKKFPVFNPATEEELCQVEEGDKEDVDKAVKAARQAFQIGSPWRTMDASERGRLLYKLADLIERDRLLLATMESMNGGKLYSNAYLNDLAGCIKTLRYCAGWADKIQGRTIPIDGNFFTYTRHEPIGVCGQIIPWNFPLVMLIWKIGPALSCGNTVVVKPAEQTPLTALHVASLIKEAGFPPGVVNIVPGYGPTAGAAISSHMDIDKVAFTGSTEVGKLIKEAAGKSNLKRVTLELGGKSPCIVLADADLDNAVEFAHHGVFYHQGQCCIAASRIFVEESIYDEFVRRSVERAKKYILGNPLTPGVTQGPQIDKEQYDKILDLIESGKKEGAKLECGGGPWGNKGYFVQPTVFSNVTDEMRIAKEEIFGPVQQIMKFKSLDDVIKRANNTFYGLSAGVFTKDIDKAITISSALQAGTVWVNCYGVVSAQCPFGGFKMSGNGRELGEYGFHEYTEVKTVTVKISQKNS
HTT aggregate – reduces HttQ103-GFP aggregates in PC12 cells | 220,000 compounds, 1.1% hits | Potency, µM (doses to about 46.1 µM), without a hit: top-dose activity change, negative = inhibition, most hits filed as inhibitors | PC12 HttQ103-GFP aggregates, Acumen cytometry, 40 h | AID 1688; active means well fitted curve in the direction sought with a large enough effect; inconclusive means small, poorly fitted or top-dose-only effect, or another doubt; inactive means no such curve, though single readings can be large; an effect the other way counts as inactive or inconclusive; further: on the % scale 0 is the no-effect control and ±100 the full control effect; nearly all actives have a fitted effect of over 60% in size
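Quantitative HTS on tebufenozide-induced (100 nM) PC12 cells stably expressing polyQ103 Huntingtin exon 1–GFP. Reduction of bright GFP aggregates, detected by laser scanning cytometry after lysis, identified actives across the titration.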
HTT ATP protect – protects HTT-Q103 PC12 cells, measured by ATP | PC12 HTT-Q103 induced, cytoprotection, ATP luminescence, 40 h | Potency, µM (series often up to 56.4 µM), without a hit: cytoprotection (ATP increase), usual class: activators | 230,000 compounds, 0.14% hits | AID 1471; active means well fitted curve in the direction sought with a large enough effect; inconclusive means small, poorly fitted or top-dose-only effect, or another doubt; inactive means no such curve, though single readings can be large; an effect the other way counts as inactive or inconclusive; further: % of control where 0% means no effect; nearly all actives have a fitted effect of over 45% in size
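Quantitative HTS on tebufenozide-induced (100 nM) PC12 cells expressing HTTQ103 exon 1–GFP; compounds tested as a concentration series; survival measured via cellular ATP.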
An asterisk follows results filed as active; u = inconclusive; x = no result given; [ ] = dose if it differs, or a comment. In the library only some 8.8% were active in any assay of this set; here they are far more common. Unless noted, the call rests on the fitted dose curve; in most records, active means well fitted inhibition curve with a large enough effect (not every such curve was filed as active); inconclusive means small, poorly fitted or top-dose-only effect, or another doubt; inactive means no such curve, though single readings can be large or run the other way. Potency means the concentration at half of the fitted maximal effect.

SMILES | LMNA splice mod | HPGD inh | ALDH1A1 block | HTT aggregate | HTT ATP protect
Cc1nn(C)c(C)c1S(=O)(=O)NC1CCCc2ccccc21 (stereo not given) | -3% | -8% | 4% | 2% | -2%
COc1ccc(CNc2ncnc3ccc(-c4ccc(N(C)C)cc4)cc23)c(OC)c1 | u | x | u | x | -170%
CCc1cccc(C)c1NC(=S)NCC1CCN(c2ccc(OC)cc2)C1 (stereo not given) | x | x | 10µM* | -11% | 5%[10 µM]
O=[N+]([O-])c1ccc(SCCc2ccncc2)cc1 | x | x | 7.9µM* | 10%[9.22 µM] | 10%[10 µM]
C/C(CC1(O)C(=O)N(Cc2ccccc2)c2ccccc21)=N\O (stereo not given) | 6% | -16% | 1.6µM* | 22% | -10%
CCCC(=O)c1ccc(N2CCCCCC2)c(F)c1 | -3% | 16µM* | u | -13% | -5%
O=C(Nc1ccc(F)cc1F)NC1CC1 | x | x | 2% | -6% | x
COc1ccc(OC)c(N(CC(=O)Nc2cccnc2)S(=O)(=O)c2ccccc2)c1 | 0% | 7.9µM* | -8% | 10% | 5%
CCOC(=O)C1C(=O)C=C(c2ccc(C)cc2)CC1c1cccc([N+](=O)[O-])c1 (stereo not given) | u | x | 2.5µM* | -15% | -18%[10 µM]
CCOC(=O)C1=C(c2ccccc2)NC(=O)NC1c1cc(Br)c(O)c(OC)c1 (stereo not given) | x | x | 22µM* | 19% | x
C=CCOc1ccccc1CNc1ccc2c(c1)OCCO2 | x | x | u | 14µM* | -168%
COc1ncc2nc(CCc3ccccc3)c(=O)n(C3CC3)c2n1 | x | -20% | 19µM* | x | -62%
COc1ccc(-c2nc3cnc(Nc4cccc(OC)c4)nc3n(C[C@H]3CCCO3)c2=O)cc1 | 20% | x | -13% | x | -5%
CC1CCN(C(=S)c2cn(Cc3ccccc3F)c3ccccc23)CC1 | u | -11% | 14µM* | 16µM* | -36%
CCOC(=O)c1c(NC(=S)Nc2ccccc2)sc2c1CCN(CCc1ccccc1)C2 | 30% | -19% | u | -11% | -44%
Cn1c(SCc2ccccc2Cl)nc2c([nH]c3ccccc32)c1=O | 0%[46 µM] | x | x | x | x
CCC(=O)N1CCN(c2ccc(NC(=S)NC(=O)c3cccc([N+](=O)[O-])c3)cc2)CC1 | -9% | -3% | u | 19% | 3%[10 µM]
CC(C(=O)N1CCOCC1)N1C(=O)c2cccc3cccc(c23)C1=O (stereo not given) | 4%[46 µM] | x | u | 3%[9.22 µM] | 7%
COCC(O)CSc1nc(C)[nH]c1[N+](=O)[O-] (stereo not given) | 11% | -17% | 1% | 2%[9.22 µM] | 11%
CN(C)c1cc[n+](CC(=O)c2ccc(-c3ccccc3)cc2)cc1 | u | x | u | 16µM* | -77%
O=C1NC(=NCc2ccccc2)S/C1=C/c1ccc(O)cc1 | -12% | 2.8µM* | -8% | 7% | -27%[10 µM]
Cc1cccc(NCc2ccc(O)c3ncccc23)c1C | u | x | 10µM* | 8%[9.22 µM] | 13%[10 µM]
CC(=O)OC[C@@H]1O[C@H](CCON=C(C)C)C=C[C@@H]1OC(C)=O | x | x | 3%[13.5 µM] | x | -34%[10 µM]
O=C(NCc1cccnc1)c1ccc(NC(=O)c2cccc([N+](=O)[O-])c2)cc1 | u | x | 19% | 3%[9.22 µM] | -74%[10 µM]
CN([C@@H](Cc1ccc(OS(=O)(=O)c2cccc3cnccc23)cc1)C(=O)N1CCN(c2ccccc2)CC1)S(=O)(=O)c1cccc2cnccc12 | u | -7% | -11% | u | x
SMILES | LMNA splice mod | HPGD inh | ALDH1A1 block | HTT aggregate | HTT ATP protect
COc1ccc(NC(=O)/C(=C/c2ccc(OC(C)=O)c(OC)c2)NC(C)=O)cc1 | 3% | -14% | 4µM* | 12% | 7%[10 µM]
COc1ccccc1C(=O)Nc1nnc2n1CCS2 | 2%[46 µM] | x | x | x | x
COc1ccccc1NC(=O)CSCc1cc(=O)c2cccc(Cl)c2[nH]1 | -3%[46 µM] | x | x | x | x
Cc1ccc(CNc2ncnc(N)c2[N+](=O)[O-])cc1 | -3%[46 µM] | x | 18% | 4.5µM* | 6%
O=C(NC1CCCCC1)C(=S)N1CCOCC1 | x | x | 24µM* | -6%[9.22 µM] | -33%[1.9 µM]
Cc1ccc(/C=C/S(=O)(=O)NCc2ccc(F)cc2)cc1 | 17%[46 µM] | x | 0% | -10% | -27%[10 µM]
NCCCC(N)CC(=O)NCC1NC(=O)C(CO)NC(=O)C(N)CNC(=O)C(C2CCN=C(N)N2)NC(=O)/C(=C/NC(N)=O)NC1=O (stereo not given) | x | x | x | 3% | 5%
COc1ccccc1CN1CCCC2(CCN(C(=O)c3ccncc3)CC2)C1 | x | -4% | u | x | -3%
CCn1cc(C(=O)NCc2cccnc2)c2cc(OC)c(OC)cc2c1=O | 2% | -17% | 25µM* | 6% | 25%[1.9 µM]
S=c1[nH]nc(-c2ccncc2)n1/N=C/C=C/c1ccccc1 | x | x | x | -14%[9.22 µM] | -9%[10 µM]
COC(=O)[C@H](C)NC(=O)C/C=C\[C@@H](C)[C@H]1C=C[C@H](O)[C@@H](CO)O1 | x | x | -9%[13.5 µM] | x | -24%[10 µM]
COn1c(C)c(C(C)=O)c2c3nonc3ccc21 | 20% | -25% | u | 35µM* | 6%
O=C1CCC/C(=N/Nc2ccc(Cl)cc2)C1 | u | x | 1.6µM* | -14% | -11%[10 µM]
CN1CCN(c2nc3c(c(=O)[nH]c(=O)n3C)n2CCSc2nnnn2-c2ccccc2)CC1 | x | x | x | 4%[9.22 µM] | -1%[10 µM]
CCOc1ccc(CNC(=O)CN2C(=O)CSc3c2c(C)nn3-c2ccccc2)cc1 | -4%[46 µM] | x | x | x | x
CCOC(=O)C1=NOC2C(=O)N(c3ccc(Cl)cc3Cl)C(=O)C12 (stereo not given) | x | x | 0.71µM* | -4% | u
COc1cc(CCNC(C)=O)c(C(=O)/C=C/c2cccc(OC)c2OC)cc1OC | x | -8% | -2% | x | u
CC1CN=C(N(C(=O)Nc2ccccc2)C(C)C)S1 (stereo not given) | -5% | -11% | 4% | -17% | 41%[10 µM]
COc1ccc(N2C(=O)CC(Sc3ccccc3C(=O)O)C2=O)c([N+](=O)[O-])c1 (stereo not given) | u | x | 1µM* | -4% | -3%[10 µM]
COc1ccc(CC(=O)Nc2nccs2)cc1OC | u | -20% | 15% | 24% | -31%[10 µM]
O=C(NCCN1CCOCC1)C1CCC(CNS(=O)(=O)c2ccccc2)CC1 (stereo not given) | -6% | -12% | 13µM* | 1% | x
S=c1[nH]nc(C2CCCCC2)n1/N=C/c1ccccn1 | x | x | 3.5µM* | -9%[9.22 µM] | -17%[10 µM]
COC(=O)c1ccc(NC(=O)CN(C)S(=O)(=O)c2ccc3c(c2)CCCC(=O)N3)cc1 | -4%[46 µM] | x | x | x | x
CC(C)=CCN1CCN(Cc2cnc(N3CCOCC3)s2)CC1CCO (stereo not given) | x | x | 25µM* | 18%[9.22 µM] | -8%[10 µM]
Cc1ccc(S(=O)(=O)Nc2ccnc(-c3cccnc3)n2)cc1 | x | x | 0% | 0% | -1%
Cc1cc(C)nc(-n2cc(C(=O)c3cc(F)ccc3O)cn2)n1 | -12% | -13% | 10µM* | -18% | 6%[10 µM]
O=C(N/N=C/c1ccc(N2CCOCC2)s1)c1ccccc1Br | u | x | 14µM* | -1% | -29%

High-throughput results as filed in PubChem.
